# From PubChem BioAssay (NCI)
# About 79,000 compounds went through this panel and 15% of them were active in at least one assay; those are over-represented in the sample as a whole. A number with no mark means an inactive call. Active and inactive are the calls of the source. Cut-off read from the data, not from the text of the source: active = growth inhibition above about 70%; inactive = the rest.
# Tests used:
# [1] = NCI Yeast Anticancer Drug Screen. Data for the rad50 strain (AID 155);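 note: 0% = growth of vehicle-only cultures of the same strain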; settings: S. cerevisiae rad50 strain growth inhibition, hits give high values
# Procedure, shortened: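 Relative growth inhibition (compound vs vehicle) was measured in yeast with a defined repair-gene alteration.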
# [2] = NCI Yeast Anticancer Drug Screen. Data for the mec2-1 strain (AID 157); settings: S. cerevisiae mec2-1 strain, hits give high values
# Procedure, shortened: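 Vehicle-treated cultures served as reference for growth inhibition of compound-exposed mec2-1 yeast.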
# [3] = NCI Yeast Anticancer Drug Screen. Data for the sgs1 mgt1 strain (AID 161);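 note: 0% = growth of cultures given vehicle only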; settings: S. cerevisiae sgs1 mgt1 strain, hits give high values
# Procedure, shortened: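 Read-out: growth inhibition vs vehicle controls. Cells: mutant yeast strain deficient in DNA damage repair.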
# [4] = NCI Yeast Anticancer Drug Screen. Data for the cln2 rad14 strain (AID 165);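 note: 0% = growth equal to vehicle treated cultures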; settings: S. cerevisiae cln2 rad14 strain, hits give high values
# Procedure, shortened: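 Each compound was tested on cln2 rad14 yeast. Inhibition of growth was calculated against vehicle-exposed controls.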
# [5] = NCI Yeast Anticancer Drug Screen. Data for the bub3 strain (AID 167); settings: S. cerevisiae bub3 mutant strain, hits give high values
# Procedure, shortened: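 Screening used yeast with an engineered genetic alteration affecting cell cycle control. Compound-exposed cultures were compared with vehicle cultures, and reduced growth was taken as inhibition.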
# [6] = NCI Yeast Anticancer Drug Screen. Data for the mlh1 rad18 strain (AID 175); settings: S. cerevisiae mlh1 rad18 strain growth inhibition, hits give high values
# Procedure, shortened: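 Vehicle-treated cultures served as the reference for growth inhibition in a yeast strain carrying DNA damage repair alterations exposed to each compound.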
# [7] = at 5.0 µM (retest, dose inferred, filed as 0.5)
# [8] = at 50.0 µM (retest, dose inferred, filed as 5.0)
Compound,"growth inhibition [1, 7] [%]","growth inhibition [1, 8]",growth inhibition ([1]; at 50.0 µM),"growth inhibition [2, 7] [%]","growth inhibition [2, 8]",growth inhibition ([2]; at 50.0 µM),"growth inhibition [3, 7] [%]","growth inhibition [3, 8]",growth inhibition ([3]; at 50.0 µM),"growth inhibition [4, 7] [%]","growth inhibition [4, 8]",growth inhibition ([4]; at 50.0 µM),"growth inhibition [5, 7] [%]","growth inhibition [5, 8]",growth inhibition ([5]; at 50.0 µM),"growth inhibition [6, 7] [%]","growth inhibition [6, 8]",growth inhibition ([6]; at 50.0 µM)
COc1cc2c(cc1OC)-c1nc(N)sc1CC2,2,-4%,86.8% (active),-2,-1%,85.5% (active),2,-23%,81.8% (active),-4,4%,85.7% (active),-2,-4%,85.8% (active),-1,7%,88.3% (active)
N#CC(=C1C=CC(=NO)C=C1)c1cccc2ccccc12,36,91% (active),93.2% (active),15,94% (active),95.5% (active),39,92% (active),93.1% (active),3,91% (active),90.2% (active),5,91% (active),96.2% (active),28,91% (active),87.8% (active)
Nc1ccc2c(c1)C(=O)c1ccccc1-2,9,57%,68.2%,3,15%,26.1%,0,6%,21.4%,1,7%,11.6%,2,9%,-6.55%,2,25%,14.2%
ClCCOCCOc1c(Cl)cc(Cl)c(Cl)c1Cl,6,12%,58.4%,0,13%,27.6%,9,58%,43.5%,4,-11%,-26.7%,3,14%,59.6%,9,26%,71% (active)
CC(=O)NCCN(C)C,2,-1%,93.5% (active),2,-4%,97% (active),6,-1%,84.1% (active),-2,-3%,85.7% (active),-3,0%,92.5% (active),4,4%,88.8% (active)
Cc1ccc(SC2C(=O)C3(C)CCC2C3(C)C)cc1 (configuration not stated),-1,32%,64.2%,-1,27%,28.8%,-2,44%,72.2% (active),-1,1%,-21.7%,2,28%,37.5%,0,52%,82% (active)
COC(=O)C1=Cc2cc3c(cc2[C@H](c2ccc4c(c2)OCO4)C1C(=O)OC)OCO3 (some centres not stated),2,26%,48.6%,-5,20%,33.9%,3,40%,47.5%,0,40%,37%,26,70% (active),71.4% (active),2,23%,56.8%
ON=C1Cc2ccccc2-c2ccccc2C1,2,1%,-23%,2,5%,-11.1%,8,4%,-3.3%,1,7%,39.2%,-5,1%,6.1%,-3,-2%,17.1%
CC(C)=CCC/C(C)=C/CC/C(C)=C/CC/C=C(\C)CC/C=C(\C)CCC[N+](C)(C)[O-],14,90% (active),98.9% (active),17,91% (active),99.4% (active),46,94% (active),99.2% (active),5,59%,98.4% (active),16,95% (active),98.8% (active),13,73% (active),99.1% (active)
O=C(O)C1C(C(=O)Nc2ccc3c(c2)Cc2ccccc2-3)C2(Cl)C(Cl)=C(Cl)C1(Cl)C2(Cl)Cl (configuration not stated),31,99% (active),98.4% (active),27,99% (active),98.7% (active),47,99% (active),98.5% (active),31,99% (active),98.3% (active),14,99% (active),98.3% (active),46,99% (active),98.3% (active)
c1ccc(-c2ccc(-c3ccc(C4=NCCN4)cc3)o2)cc1,13,91% (active),95.7% (active),16,79% (active),95% (active),-1,51%,96.8% (active),-21,70% (active),89% (active),4,86% (active),95.8% (active),3,95% (active),97.5% (active)
c1ccc2c(c1)CCc1[nH]c3c(c1-2)-c1ccccc1CC3,24,94% (active),87.5% (active),16,96% (active),91.2% (active),21,94% (active),90.4% (active),62,95% (active),88.4% (active),69,94% (active),89.8% (active),31,91% (active),86.3% (active)
CS(=O)(=O)OCCN(CCOS(C)(=O)=O)c1ccc(C=Nc2cc(Cl)c(O)c(Cl)c2)c(Cl)c1,-1,28%,46.6%,42,4%,-5%,-1,32%,38.5%,0,3%,-23.1%,-1,-1%,1.25%,9,57%,86% (active)
CCCCCCN(CCCCCC)CCCC(O)c1cccc2ccccc12 (configuration not stated),-2,-5%,99.2% (active),2,2%,99.3% (active),0,1%,99.2% (active),0,-3%,99.2% (active),-2,2%,97% (active),1,-3%,99.2% (active)
CCc1cccc(C)c1NC(=O)C(=O)C(C#N)c1ccc(C)cc1 (configuration not stated),-3,27%,28.5%,0,5%,13.2%,-25,-1%,17.9%,8,18%,13.7%,-4,39%,16.1%,13,24%,23.9%
CN(C)C1CCC2C(=C1OC(=O)c1ccccc1)C=Cc1ccccc12 (configuration not stated),-1,11%,25%,2,16%,13.4%,13,38%,31.9%,4,7%,-1.4%,0,12%,22.9%,21,53%,67.5%
c1ccc2cc3c(ccc4cccc[n+]43)cc2c1,17,28%,34.3%,20,52%,18%,23,53%,35.6%,30,29%,71.5% (active),-4,8%,27.7%,10,45%,29.9%
O=C(N(c1ccc(Cl)cc1)c1ccc(Cl)cc1)C(Cl)(Cl)Cl,20,68%,-13.9%,23,63%,5.7%,14,69%,4.95%,14,65%,-7.95%,33,74% (active),-1.25%,38,74% (active),18.1%
N=C(N)c1ccc(OCCCCOc2ccc(N)cc2Cl)cc1,-36,89% (active),54.5%,-2,79% (active),7.85%,3,98% (active),44.4%,-2,38%,-16.9%,0,97% (active),0.65%,17,98% (active),58.6%
